# Data taken from PubChem BioAssay AID1159580 (chemical genetic matrix, 2015).
# About 2,000 (36%) of roughly 5,500 compounds were called active. About 18% were inconclusive and are not listed. The list shows a part of the results. Values without a mark were called inactive. Rule as the data show it: active = normalized growth mostly below about 0.91 (no sharp cut-off); inconclusive = no clear call, values can overlap the other calls; inactive = mostly above about 0.92.
# Assay: chemical genetic growth profiling, strain panel (AID 1159580);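 also: tested at 20 µM; growth read once vehicle control cultures reached saturation at 30 °C; 1 = growth at the plate median or of vehicle wells; lower values mean less growth of the strain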
# Details: growth OD
# [1] = S. cerevisiae deletion strains, locus YHR030C, strain SLT2, hits give low values
# [2] = S. cerevisiae deletion strains, locus YAL013W, strain DEP1, hits give low values
# [3] = S. cerevisiae deletion strains, locus YBR229C, strain ROT2, hits give low values
# [4] = S. cerevisiae deletion strains, locus YDL101C, strain DUN1, hits give low values
# [5] = S. cerevisiae deletion strains, locus YDL134C, strain PPH21, hits give low values
# [6] = S. cerevisiae deletion strains, locus YDR150W, strain NUM1, hits give low values
# [7] = S. cerevisiae deletion strains, locus YEL061C, strain CIN8, hits give low values
# [8] = S. cerevisiae deletion strains, locus YGR078C, strain PAC10, hits give low values
# [9] = S. cerevisiae deletion strains, locus YGR229C, strain SMI1, hits give low values
# [10] = S. cerevisiae deletion strains, locus YHR087W, strain rtc3, hits give low values
# [11] = S. cerevisiae deletion strains, locus YJL187C, strain SWE1, hits give low values
# [12] = S. cerevisiae deletion strains, locus YJR043C, strain POL32, hits give low values
# [13] = S. cerevisiae deletion strains, locus YJR075W, strain HOC1, hits give low values
# [14] = S. cerevisiae deletion strains, locus YKL190W, strain CNB1, hits give low values
# [15] = S. cerevisiae deletion strains, locus YLR039C, strain RIC1, hits give low values
# [16] = S. cerevisiae deletion strains, locus YLR058C, strain SHM2 (second series), hits give low values
# [17] = S. cerevisiae deletion strains, locus YLR085C, strain ARP6, hits give low values
# [18] = S. cerevisiae deletion strains, locus YLR262C, strain YPT6, hits give low values
# [19] = S. cerevisiae deletion strains, locus YML094W, strain GIM5, hits give low values
# [20] = S. cerevisiae deletion strains, locus YMR219W, strain ESC1, hits give low values
# [21] = S. cerevisiae deletion strains, locus YMR263W, strain SAP30, hits give low values
# [22] = S. cerevisiae deletion strains, locus YNL153C, strain GIM3, hits give low values
# [23] = S. cerevisiae deletion strains, locus YNL298W, strain CLA4 (second series), hits give low values
# [24] = S. cerevisiae deletion strains, locus YNL322C, strain KRE1, hits give low values
# [25] = S. cerevisiae deletion strains, locus YNR030W, strain Alg12, hits give low values
# [26] = S. cerevisiae deletion strains, locus YPL055C, strain LGE1, hits give low values
# [27] = S. cerevisiae deletion strains, locus YPL241C, strain CIN2, hits give low values
# [28] = S. cerevisiae deletion strains, locus YPR135W, strain CTF4, hits give low values
# [29] = S. cerevisiae strains, strain wild type, hits give low values
structure (smiles),measurement,setting,value
CN(C(=O)C(Cl)Cl)c1ccc(OC(=O)c2ccco2)cc1,normalized growth,[1],0.959
same,normalized growth,"S. cerevisiae deletion strains, locus YHR079C, strain IRE1, hits give low values",0.98
same,normalized growth,"S. cerevisiae deletion strains, locus YJL095W, strain BCK1, hits give low values",0.973
same,normalized growth,"S. cerevisiae deletion strains, locus YJR066W, strain TOR1, hits give low values",0.915
same,normalized growth,"S. cerevisiae deletion strains, locus YLR113W, strain HOG1, hits give low values",1.05
same,normalized growth,"S. cerevisiae deletion strains, locus YNL183C, strain NPR1, hits give low values",0.96
same,normalized growth,"S. cerevisiae deletion strains, locus YOR231W, strain MKK1, hits give low values",0.975
same,normalized growth,"S. cerevisiae deletion strains, locus YPL256C, strain CLN2, hits give low values",1
COC(=O)c1scc(S(=O)(=O)C(C)C)c1N/N=C(/C#N)C(=O)c1ccccc1,normalized growth,[2],0.965
same,normalized growth,[3],0.974
same,normalized growth,[4],0.986
same,normalized growth,[5],0.974
same,normalized growth,[6],0.973
same,normalized growth,[7],0.965
same,normalized growth,[8],0.969
same,normalized growth,[9],0.971
same,normalized growth,[1],0.929
same,normalized growth,[10],0.927
same,normalized growth,[11],1.03
same,normalized growth,[12],0.995
same,normalized growth,[13],0.961
same,normalized growth,[14],0.976
same,normalized growth,[15],0.902
same,normalized growth,[16],0.954
same,normalized growth,[17],1.06
same,normalized growth,[18],0.839
same,normalized growth,[19],1.04
same,normalized growth,[20],0.95
same,normalized growth,[21],0.905
same,normalized growth,[22],0.998
same,normalized growth,[23],0.983
same,normalized growth,[24],0.942 (active)
same,normalized growth,[25],1.01
same,normalized growth,"S. cerevisiae deletion strains, locus YOL006C, strain TOP1, hits give low values",0.923
same,normalized growth,[26],0.885
same,normalized growth,[27],1.02
same,normalized growth,[28],0.928
same,normalized growth,[29],0.967
CC(C)S(=O)(=O)c1csc(C(N)=O)c1Cl,normalized growth,[2],1.01
same,normalized growth,[3],1.02
same,normalized growth,"S. cerevisiae deletion strains, locus YCL061C, strain MRC1, hits give low values",1.02
same,normalized growth,[4],0.989
same,normalized growth,[5],1.01
same,normalized growth,[6],0.958
same,normalized growth,[7],1.04
same,normalized growth,[8],1
same,normalized growth,[9],1
same,normalized growth,[1],1.09
same,normalized growth,[10],1
same,normalized growth,[11],0.983
same,normalized growth,[12],1.01
same,normalized growth,[13],1.01
same,normalized growth,[14],1.01
same,normalized growth,[15],1.05
same,normalized growth,[16],1.01
same,normalized growth,[17],1.02
same,normalized growth,[18],1.05
same,normalized growth,[19],0.996
same,normalized growth,[20],1.01
same,normalized growth,[21],0.996
same,normalized growth,"S. cerevisiae deletion strains, locus YMR307W, strain GAS1, hits give low values",1.01
same,normalized growth,[22],1
same,normalized growth,[23],1.04
same,normalized growth,[24],1.01
same,normalized growth,[25],1.03
same,normalized growth,[26],0.954
same,normalized growth,[27],0.991
same,normalized growth,[28],1.07
same,normalized growth,[29],1.02
